Source: PubChem BioAssay (NCATS)
Results filed as inconclusive are left out. Active and inactive are the calls of the source. The call rests on the fitted dose curve; in most records, active means well fitted curve in the direction sought with a large enough effect; inconclusive means small, poorly fitted or top-dose-only effect, or another doubt; inactive means no such curve, though single readings can be large; an effect the other way counts as inactive or inconclusive.

Key:
[1] = qHTS of pediatric cancer cell lines to identify multiple opportunities for drug repurposing: Primary screen for U-2 OS cells (AID 1347096); further: nearly all actives have a fitted effect of over 50% in size; further: potency means the concentration at half of the fitted maximal effect
How it was run: (§1)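 Cells (500-1,000/well) rested 5 h, then received compounds for 48 h; metabolically active cells were measured by CellTiter-Glo luminescence. Final concentrations spanned up to 46 µM (MIPE, 11-point) or 0.59 nM-46 µM (NPC, 8-point) in primary screens, 11-point in follow-ups.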

[2] = qHTS of pediatric cancer cell lines to identify multiple opportunities for drug repurposing: Primary screen for Saos-2 cells (AID 1347097); further: nearly all actives have a fitted effect of over 40% in size; further: potency means the concentration at half of the fitted maximal effect
How it was run: (§2)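 ATP-based luminescence (CellTiter-Glo) quantifies viability after a 48-hour exposure. Compounds are dosed across 8 or 11 final concentrations; DMSO and 2.3 µM bortezomib serve as controls.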

[3] = qHTS of pediatric cancer cell lines to identify multiple opportunities for drug repurposing: Primary screen for SK-N-SH cells (AID 1347098); further: nearly all actives have a fitted effect of over 65% in size; further: potency means the concentration at half of the fitted maximal effect
How it was run: as §1

[4] = qHTS of pediatric cancer cell lines to identify multiple opportunities for drug repurposing: Primary screen for NB1643 cells (AID 1347099); further: nearly all actives have a fitted effect of over 50% in size; further: potency means the concentration at half of the fitted maximal effect
How it was run: as §2

[5] = qHTS of pediatric cancer cell lines to identify multiple opportunities for drug repurposing: Primary screen for LAN-5 cells (AID 1347100); further: potency means the concentration at half of the fitted maximal effect
How it was run: as §1

[6] = qHTS of pediatric cancer cell lines to identify multiple opportunities for drug repurposing: Primary screen for BT-12 cells (AID 1347101); further: nearly all actives have a fitted effect of over 25% in size; further: potency means the concentration at half of the fitted maximal effect
How it was run: as §1

[7] = qHTS of pediatric cancer cell lines to identify multiple opportunities for drug repurposing: Primary screen for Rh18 cells (AID 1347102); further: nearly all actives have a fitted effect of over 65% in size; further: potency means the concentration at half of the fitted maximal effect
How it was run: as §1

[8] = qHTS of pediatric cancer cell lines to identify multiple opportunities for drug repurposing: Primary screen for RD cells (AID 1347104); further: nearly all actives have a fitted effect of over 55% in size; further: potency means the concentration at half of the fitted maximal effect
How it was run: as §2

[9] = qHTS of pediatric cancer cell lines to identify multiple opportunities for drug repurposing: Primary screen for MG 63 (6-TG R) cells (AID 1347105); further: nearly all actives have a fitted effect of over 50% in size; further: potency means the concentration at half of the fitted maximal effect
How it was run: as §2

[10] = qHTS of pediatric cancer cell lines to identify multiple opportunities for drug repurposing: Primary screen for control Hh wild type fibroblast cells (AID 1347106);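 further: series mostly up to about 46 µM; a drop in luminescence marks cytotoxicity and a rise apparent proliferation; nearly all actives have a fitted effect of over 55% in size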
How it was run: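 Viability after 48 h compound treatment at 37C, 500-1,000 cells/well, read as ATP luminescence with CellTiter-Glo. Primary screens used 11-point (MIPE, 0.78 nM-46 µM) or 8-point (NPC, 0.59 nM-46 µM) final concentrations; follow-up screens used 11-point dilutions.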

[11] = qHTS of pediatric cancer cell lines to identify multiple opportunities for drug repurposing: Primary screen for Rh30 cells (AID 1347107); further: series mostly up to about 46 µM; nearly all actives have a fitted effect of over 75% in size
How it was run: as §1

[12] = qHTS of pediatric cancer cell lines to identify multiple opportunities for drug repurposing: Primary screen for Rh41 cells (AID 1347108); further: nearly all actives have a fitted effect of over 70% in size; further: potency means the concentration at half of the fitted maximal effect
How it was run: as §2

[13] = qHTS of pediatric cancer cell lines to identify multiple opportunities for drug repurposing: Primary screen for OHS-50 cells (AID 1347103); further: nearly all actives have a fitted effect of over 40% in size; further: potency means the concentration at half of the fitted maximal effect
How it was run: as §1

[14] = qHTS of pediatric cancer cell lines to identify multiple opportunities for drug repurposing: Confirmatory screen for NB1643 cells (AID 1347109); further: nearly all actives have a fitted effect of over 45% in size
How it was run: as §1

[15] = qHTS of pediatric cancer cell lines to identify multiple opportunities for drug repurposing: Confirmatory screen for A673 cells (AID 1347110);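 further: cells exposed to compound for 48 h before the viability read; nearly all actives have a fitted effect of over 65% in size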
How it was run: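 Concentration-response curves came straight from titrations: 11 points (0.78 nM to 46 µM) for MIPE and several concentrations (0.59 nM to 46 µM) for NPC in primary, 11 points in follow-up. Readout: ATP luminescence at 48 h.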

[16] = qHTS of pediatric cancer cell lines to identify multiple opportunities for drug repurposing: Confirmatory screen for SK-N-MC cells (AID 1347111);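 further: cells exposed to compound for 48 h before the readout; nearly all actives have a fitted effect of over 70% in size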
How it was run: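 Seed 500-1,000 cells/well; rest 5 h at 37 degrees C. Pin-transfer compounds, 11-point titration. Incubate 48 h. Add CellTiter-Glo, 15 min RT, read luminescence.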

[17] = qHTS of pediatric cancer cell lines to identify multiple opportunities for drug repurposing: Confirmatory screen for BT-12 cells (AID 1347112); further: nearly all actives have a fitted effect of over 55% in size
How it was run: as §1

[18] = qHTS of pediatric cancer cell lines to identify multiple opportunities for drug repurposing: Confirmatory screen for DAOY cells (AID 1347114); further: nearly all actives have a fitted effect of over 65% in size
How it was run: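 Viability measured as metabolically active cells via CellTiter-Glo luminescence following 48 hours of compound exposure, 11-point dilutions in confirmatory testing. 500-1,000 cells/well plated 5 hours before dosing; controls were DMSO and 2.3 µM bortezomib.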

Measured: Potency

COc1cc2c(cc1OC)C(=O)CC2
not listed: [13] | [14] | [15] | [16] | [17] | [18]
inactive: all other assays above

CCOC(=O)[C@H](CCc1ccccc1)N[C@@H](C)C(=O)N(CC(=O)O)C1Cc2ccccc2C1
inactive: [1] | [2] | [4] | [5] | [6] | [7] | [8] | [10] | [11]

CC(C)=CCNc1ncnc2c1ncn2[C@@H]1O[C@H](CO)[C@@H](O)[C@H]1O
active: [1] 21.1 µM | [3] 5.45 µM | [4] 5.31 µM | [5] 5.96 µM | [7] 2.66 µM

CO/N=C(\C(=O)O)c1csc(NC(=O)CCl)n1
not listed: [2] | [14] | [15] | [16] | [17] | [18]
inactive: all other assays above

CC(C)(C)NCC(O)COc1ccccc1OCC1CCCO1 (stereo unspecified)
not listed: [8] | [14] | [15] | [16] | [17] | [18]
inactive: all other assays above

COc1cc2c(cc1OC)CN(C(=O)[C@H](C)N[C@@H](CCc1ccccc1)C(=O)O)[C@H](C(=O)O)C2
not listed: [5] | [10] | [14] | [15] | [16] | [17] | [18]
inactive: all other assays above

CC(C)CCCC(C)NCCC(C)C (stereo unspecified)
not listed: [7] | [14] | [15] | [16] | [17] | [18]
inactive: all other assays above

CCc1cc2cc(OC)c(OC)cc2c(Cc2ccccc2)n1
active: [13] 21.9 µM
not listed: [3] | [5] | [10]
inactive: all other assays above

CCCCN(CCCC)C(C(N)=O)c1ccc(OC)cc1 (stereo unspecified)
not listed: [13] | [14] | [15] | [16] | [17] | [18]
inactive: all other assays above

OC1(c2ccc(Cl)c(C(F)(F)F)c2)CCN(CCCC(c2ccc(F)cc2)c2ccc(F)cc2)CC1
active: [1] 21.1 µM | [2] 11.9 µM | [3] 24.4 µM | [6] 21.9 µM | [7] 23.7 µM | [13] 3.89 µM | [8] 21.1 µM | [9] 13.3 µM | [12] 16.8 µM

CCOC(=O)Cn1cccc1-c1nc(-c2ccc(OC)cc2)c(-c2ccc(OC)cc2)s1
not listed: [13] | [14] | [15] | [16] | [17] | [18]
inactive: all other assays above

CN(C)CCCOC1(Cc2ccccc2)CCCCCC1
inactive: [1] | [3] | [4] | [5] | [6] | [7] | [9] | [10] | [11] | [12]
